40 sequences from the supplement of paper PMC10338343 can be followed below.

± gives the standard deviation.

The test system of the experiment is EfPiwi piRISC loaded with L1MC piRNA (26 nt). Put plainly: pre-steady-state target cleavage rate (min^-1); auxiliary factor: none (no Gtsf1); guide: L1MC piRNA 5'p-UAACUAAAUACUAUGCAAGCUGUAGG; MIWI and MILI are mouse PIWI proteins and EfPiwi is from a freshwater sponge; tags in brackets are library labels; higher = faster piRNA-guided slicing of the target. On the procedure: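 Cleave-'n-Seq: a library of target RNAs (target site in constant flanks) at […] was incubated with 1 nM active freshwater sponge Ephydatia fluviatilis Piwi piRISC (synthetic 5'-monophosphorylated piRNA guide) with or without 500 nM EmGtsf1 at 33 °C for 1 min to 16 h. Uncleaved targets were sequenced and the pooled three trials fitted to a burst-and-steady-state model to give the pre-steady-state cleavage rate (min^-1). Sequence is the target site only. Fits with R² ≤ 0 are excluded.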
As to UCCUGGAACAGCUUGGAUUGUAUUUAGUUA, the “pre-steady-state target cleavage rate” value is less than 0.0001.

UCCUGGAUGUGCUUGCAUAGUCUUUAGUUA: the “pre-steady-state target cleavage rate” value is 0.00821 ± 0.0047.

For UCCUGGAUGUCGAACGUUAGUUUAUAGUUA, the “pre-steady-state target cleavage rate” value was less than 0.0001.

Turning to UCCUGGAUGUCGAUGCAGUAGUAUUUAGUUA, the “pre-steady-state target cleavage rate” value was less than 0.0001.

With UCCUGGAUCAGCUUGCAUAGUAUUAUAGUUA, the “pre-steady-state target cleavage rate” value is 0.00759 ± 0.0041.

Turning to UCCUGGAUGUCGUUGCAUAGUAUUUAUUA, the “pre-steady-state target cleavage rate” value was less than 0.0001.

On to UCCUGGAUGAGCUUGCAUAGAUUUUAGUAA, for which the “pre-steady-state target cleavage rate” value is less than 0.0001.

In the case of UCCUGGAUGUCGAUGCAUAGUAUUUACAAA, the “pre-steady-state target cleavage rate” value was less than 0.0001.

For the sequence UCCUCCUACAGGAAGCAUAGUAUUUACAAA, the “pre-steady-state target cleavage rate” value is less than 0.0001.

In the case of UCCUGGAUCUGCUUGCAUAGUAUAUAGUUA, the “pre-steady-state target cleavage rate” value came out at 0.011 ± 0.0069.

Regarding UCCUGGAUGUCGUUACAUAGUAUUUAGUUA, the “pre-steady-state target cleavage rate” value was less than 0.0001.

Regarding UCCUGGAUGAGCUUGCAUAGUAUUAUAGUUA, the “pre-steady-state target cleavage rate” value was determined as 0.0249 ± 0.011.

For the sequence UCCUGGAUGUCGAAGGAUAGUAUUUUGUUA, the “pre-steady-state target cleavage rate” value is less than 0.0001.

On to UCCUGGAUGUCGAAGCAUAGUAUUUAGGUA, for which the “pre-steady-state target cleavage rate” value was less than 0.0001.

For the sequence UCCUGGAUGUCGAACGUAUCUAUUUAUUUA, the “pre-steady-state target cleavage rate” value was less than 0.0001.

Turning to UCCUGGAUGAGCUUGCAUAGUAUGUAGUUA, the “pre-steady-state target cleavage rate” value worked out at 0.00616 ± 0.0049.

Turning to UCCUGGAUGUCGAACGUAUGUAUUUGAGUUA, the “pre-steady-state target cleavage rate” value is less than 0.0001.

As for UCCUGGAAGAGCUUGCAUACUAUUUAGUUA, the “pre-steady-state target cleavage rate” value came out at 0.00581 ± 0.0041.

On to UCCUGGAUGUGCUUGCAAAGUAUUUUGUUA, for which the “pre-steady-state target cleavage rate” value is less than 0.0001.

Consider UCCUGGAUCAGCUUGGAUACUAUUUAGUUA, for which the “pre-steady-state target cleavage rate” value is less than 0.0001.

As to UCCUGCUACAGCUUGGAUAGUAUUUACAAA, the “pre-steady-state target cleavage rate” value is less than 0.0001.

Turning to UCCUGGAUGUCCAUGCAUAGUAUUAAGUUA, the “pre-steady-state target cleavage rate” value is less than 0.0001.

For the sequence UCCUGGAUGUGCAUGCAUAGUAUUUAGAUA, the “pre-steady-state target cleavage rate” value was less than 0.0001.

With UCCUGGAUGUCGAACCCUAGUAUUUAGUUA, the “pre-steady-state target cleavage rate” value was less than 0.0001.

For the sequence UCCUCCUACACCUUCCAUAGUAUUUAGUUA, the “pre-steady-state target cleavage rate” value was less than 0.0001.

In the case of UCCUGGAUCAGCUUGCAUAGUAUCUUAGUUA, the “pre-steady-state target cleavage rate” value stood at 0.0132 ± 0.0071.

“UCCUGGUACAGCUUGCAAUCAUAAAUCAAA [g14:g24:cont:t1A]”: the “pre-steady-state target cleavage rate” value was less than 0.0001.

For the sequence UCCUGGAUGUCCUUGCAAAGUAAUUAGUUA, the “pre-steady-state target cleavage rate” value was less than 0.0001.

Take UCCUGCUACAGCUUGCAUAGUAUUUAGCUA: the “pre-steady-state target cleavage rate” value is less than 0.0001.

Consider UCCUGGAUCAGCUUGCAUAGUAUUUACGUUA, for which the “pre-steady-state target cleavage rate” value stood at 0.011 ± 0.006.

On to UCCUGGAUGAGCUUGCAUAGUUUUUAGAUA, for which the “pre-steady-state target cleavage rate” value is less than 0.0001.

Take UCCUGGAUGUCGAACCAUACGUAUUUAGUUA: the “pre-steady-state target cleavage rate” value is less than 0.0001.

As for UCCUGGAUGUCGUUCAUAGUAUUUAGUUA, the “pre-steady-state target cleavage rate” value is less than 0.0001.

Regarding UCCUGGAUGUCGAACGUUAGUAAAUAGUUA, the “pre-steady-state target cleavage rate” value was less than 0.0001.

With UCCUGGAUGUCGAAGCAUAGUAUUUUGAUA, the “pre-steady-state target cleavage rate” value is less than 0.0001.

Regarding UCCUCGUACAGCUUGCAUAGAAUUUAGUUA, the “pre-steady-state target cleavage rate” value was 0.00853 ± 0.0037.

Consider UCCUGGUACAGGAUGCAUAGUAUUUUCAAA, for which the “pre-steady-state target cleavage rate” value is less than 0.0001.

Take UCCUGGAUGUCGUAGCAUAGUAUUUUGUUA: the “pre-steady-state target cleavage rate” value was less than 0.0001.

For “UCCUGGAUGUCGAAGCAUAGUAUUUAGUUU [g2:g16:cont:t1U]”, the “pre-steady-state target cleavage rate” value is less than 0.0001.

For the sequence UCCUGGAUGUCGAAGCAUAGUAUUUAGCUA, the “pre-steady-state target cleavage rate” value is less than 0.0001.
